Tau ThT inhib = inhibitors of human tau fibril formation, thioflavin T binding; Potency, µM (highest dose often 57.4 µM), usual class: inhibitors; AID 1460; recombinant tau K18 P301L, heparin-induced fibrillization, ThT fluorescence; P10636; actives 2.1% (n = 270,000); note: nearly all actives have a fitted effect of over 55% in size
Target sequence (P10636 561-689 P618L limits assumed): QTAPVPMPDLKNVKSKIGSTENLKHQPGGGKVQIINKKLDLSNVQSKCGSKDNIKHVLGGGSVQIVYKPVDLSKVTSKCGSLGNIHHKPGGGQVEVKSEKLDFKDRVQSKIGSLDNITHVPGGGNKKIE
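K18 P301L tau (15 uM + 0.24 uM Alexa 594-tagged), heparin 20 uM, NaOAc pH 7, 6 h 37 C; ThT 30 uM, 1 h RT, ex 450/em 510 nm.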
Tau FP inhib = inhibitors of human tau fibril formation; P10636; K18 P301L tau heparin fibrillization, Alexa594 FP, 6 h; Potency, µM (doses to about 57.7 µM), most hits filed as inhibitors; actives 0.39% (n = 280,000); note: nearly all actives have a fitted effect of over 55% in size
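Steps: dispense K18 P301L tau (15 uM plus 0.24 uM Alexa 594 tracer, final) in pH 7 sodium acetate; add compound; add heparin (20 uM final); incubate 6 hr, 37 C; add ThT (30 uM final); after 1 hr ambient, read FP.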
TR SRC2 fluor cs = alters Texas Red total fluorescence, flagging assay interference; Potency, µM (highest dose often 106 µM); actives 0.29% (n = 280,000); TRb/SRC2 Texas Red total fluorescence interference; AID 1479; active = well fitted curve in either direction with a large enough effect; inconclusive = small, poorly fitted or top-dose-only effect
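Human TRβ ligand-binding domain (0.6 uM) and Texas Red SRC2 peptide (20 nM) in Tris buffer with 1 uM T3 and 5% DMSO were incubated with pinned compound for 5 hr at ambient temperature. Total fluorescence was computed as S + 2P (555/632 nm).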
TRb SRC2 PPI = disrupts binding of human TR beta to SRC2. TRbeta-SRC2 peptide binding, fluorescence polarization; receptor liganded with 1 µM T3. P10828. AID 1469. actives 0.065% (n = 280,000). Potency, µM (highest dose often 106 µM), most hits filed as inhibitors; note: nearly all actives have a fitted effect of over 50% in size
Target sequence (P10828 whole entry, looked up): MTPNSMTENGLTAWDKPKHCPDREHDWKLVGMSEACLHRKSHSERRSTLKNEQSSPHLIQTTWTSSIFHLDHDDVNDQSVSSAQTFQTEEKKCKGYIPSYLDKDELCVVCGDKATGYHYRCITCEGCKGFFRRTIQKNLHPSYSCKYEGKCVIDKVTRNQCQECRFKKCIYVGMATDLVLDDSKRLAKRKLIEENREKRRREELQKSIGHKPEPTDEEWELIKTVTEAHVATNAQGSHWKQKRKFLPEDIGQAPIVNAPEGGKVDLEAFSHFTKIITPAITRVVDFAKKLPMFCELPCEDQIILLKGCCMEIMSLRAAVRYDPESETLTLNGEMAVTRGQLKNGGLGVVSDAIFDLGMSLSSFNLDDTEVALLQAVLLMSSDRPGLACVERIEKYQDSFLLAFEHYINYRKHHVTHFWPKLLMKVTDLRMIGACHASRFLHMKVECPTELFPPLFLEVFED
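Each compound concentration gave % activity, normalized to unbound and bound Texas Red SRC2 controls, from polarization read after 5 hr ambient incubation with T3-loaded human TRb LBD.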
PNC inhibitor = perinucleolar compartment assembly inhibition. PC3M PTB-GFP, PNC prevalence imaging, 16 h; hits give low values. activity change (PNC), negative = inhibition, % at 10 µM. actives 3.1% (n = 140,000). AID 2417;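 active = readout at or below -70, meaning at least 70% loss of cells showing the perinucleolar compartment, a nuclear body marking cancer cells; inconclusive = readout between -30 and a set limit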
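Compounds are pinned in duplicate onto adhered PC3M cells stably expressing GFP-tagged PTB and incubated 16 h at 37 C. Cells are then fixed, nuclei stained with Hoechst, and PNC-positive cells counted.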
Tau fluor cs = counter-screen for tau fibril formation inhibitors. Potency, µM (series often up to 57.7 µM). actives 0.93% (n = 280,000). tau K18 P301L Alexa594 fluorescence, heparin fibrillization. AID 1463; note: nearly all actives have a fitted effect of over 55% in size
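Human tau K18 P301L (15 uM unlabeled, 0.24 uM Alexa 594-labeled) in 100 mM sodium acetate pH 7 with 20 uM heparin, 6 hr at 37 C. ThT 30 uM added, 1 hr ambient; Alexa 594 FP and total fluorescence read at 555/632 nm.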
Of the large screens only hits and unclear results are named; the others gave an inactive call; [ ] = another dose, or the depositor's remark. Hits are enriched below; roughly 4.6% of the tested compounds scored in any of these assays. Unless noted, calls come from the whole dose curve; as a rule, active = well fitted curve in the direction sought with a large enough effect; inconclusive = small, poorly fitted or top-dose-only effect, or another doubt; inactive = no such curve, though single readings can be large; an effect the other way counts as inactive or inconclusive.

Cc1cccc(N2CCN(c3ccc(NC(=O)/C=C(/C(=O)O)c4ccccc4)cc3)CC2)c1	Tau ThT inhib 8.9µM, Tau FP inhib inconclusive, Tau fluor cs inconclusive
O=C(CN1CCN(c2ccccc2F)CC1)c1c[nH]c2ccc(F)cc12	Tau fluor cs inconclusive
COC(=O)c1ccc(N)c(N=CC2=C(O)CC(C)(C)CC2=O)c1	PNC inhibitor -109
Cc1cccc(OCCNc2cc(N3CCN(C)CC3)ccc2[N+](=O)[O-])c1	Tau ThT inhib inconclusive, Tau fluor cs inconclusive
C[C@@H]1NC(=O)c2cc([N+](=O)[O-])cc(I)c2NCC[C@@H](C(N)=O)NC(=O)[C@H](CC(N)=O)NC1=O	PNC inhibitor -103
CC(=O)Nc1ccc(S(=O)(=O)/N=C2\C(=O)c3ccccc3C([O-])=C2n2cc[n+](-c3ccccn3)c2)cc1	Tau ThT inhib 13µM, Tau FP inhib inconclusive, Tau fluor cs 14µM[quencher] (no result: PNC inhibitor)
Cc1ccc(NC(=O)CN2C(=O)C(C)(C)c3cc(S(=O)(=O)N4CCCCC4)ccc32)c(Br)c1	none (no result: PNC inhibitor)
C=CCNS(=O)(=O)c1nc(C)c(Cl)c(C)c1C#N	PNC inhibitor -85
COC(=O)[C@@]1(Cc2ccc(F)cc2)[C@@H]2[C@@H](CC(=O)[C@H]2CC(=O)C(=O)N(C)C)CN1C(=O)c1ccccc1	none
Cc1cc(-n2c(C)cc(C(=O)CSc3nnnn3-c3ccc(Cl)cc3)c2C)no1	PNC inhibitor -100
O=C(NP(=O)(N1CCCC1)N1CCCC1)C1=C(N2CCOCC2)/C(=C/c2cccc([N+](=O)[O-])c2)CC1	none (no result: PNC inhibitor)
CCOC(=O)c1c(NC(C)=O)sc2c1CCC(C=O)=C2Sc1ccccc1	Tau ThT inhib 14µM, Tau FP inhib inconclusive, Tau fluor cs inconclusive
OCCN(CCO)c1ccc(C(c2ccc(Cl)cc2)c2ccc(N(CCO)CCO)cc2Cl)c(Cl)c1	PNC inhibitor inconclusive
COc1ccccc1N1CCN(C2=CC(=O)CCC2)CC1	Tau ThT inhib inconclusive, PNC inhibitor inconclusive
Cc1[nH][nH]c(=O)c1N=Nc1ccc(Cl)cc1	Tau ThT inhib 8.9µM (no result: PNC inhibitor)
C/C(=N\NC(=O)c1ccccc1[N+](=O)[O-])c1c(O)cc(C)oc1=O	none
O=C1C(Nc2ccccc2)=CC(=O)c2ncccc21	Tau ThT inhib 14µM, Tau FP inhib inconclusive, Tau fluor cs inconclusive (no result: PNC inhibitor)
COc1ccc(NC(=O)N2CCC(O)(c3cccnc3)CC2)c(OC)c1	PNC inhibitor -82
CCCN1C(=O)C2(c3ccccc31)c1c(oc3ccccc3c1=O)C(=O)N2CCO (stereo not given)	TR SRC2 fluor cs 32µM[quencher] (no result: PNC inhibitor)
C=CCN1C(=NC(=O)CCC(=O)O)SC2CS(=O)(=O)CC21 (stereo not given)	none
Cc1nn(Cc2ccc(C(=O)n3cccn3)o2)c(C)c1Br	none
COc1ccc2oc(C(=O)OCC(=O)c3ccc4c(c3)OCCO4)c(C)c2c1	Tau ThT inhib inconclusive
COc1cccc(C(=O)/C=C/c2ccc(N3CCCCC3)c([N+](=O)[O-])c2)c1	Tau ThT inhib 7.9µM, Tau fluor cs inconclusive
COC(=O)c1c(Oc2ccc(OC)cc2)nnc(-c2ccccc2)c1-c1ccccc1	TR SRC2 fluor cs 794µM[quencher] (no result: PNC inhibitor)
O=C(O)/C=C/C(=O)Nc1ccc(SC(F)(F)C(F)(F)C(F)(F)F)cc1	TRb SRC2 PPI 32µM (no result: PNC inhibitor)
O=C1/C(=C/c2cccnc2)CCC/C1=C\c1cccnc1	Tau ThT inhib 6.3µM, Tau FP inhib inconclusive
CCc1cc2c(N=Nc3c(O)[nH]c4ccccc34)ncnc2s1	Tau ThT inhib inconclusive
CCOC(=O)C1CCN(CC(O)COc2ccc(C(C)(C)C)cc2)CC1 (stereo not given)	none
Cc1nn(C)cc1CNC(=O)/C=C/c1cnn(C)c1	PNC inhibitor -109
CCOC(=O)C1CCN(C(=O)COc2ccc(Br)cc2Br)CC1	none (no result: PNC inhibitor)
COc1ccc2nc(/C(C#N)=C\c3ccc(Oc4ccc([N+](=O)[O-])cn4)cc3)[nH]c2c1	Tau ThT inhib 5µM, Tau fluor cs inconclusive
COc1ccc(-c2nc3ccc([N+](=O)[O-])cc3[nH]2)cc1	Tau ThT inhib 11µM, PNC inhibitor inconclusive, Tau fluor cs inconclusive
O=C(Nc1ccccc1)N1CCCN(c2c(Cl)cncc2Cl)CC1	none (no result: PNC inhibitor)
C(=N\Nc1nc2ccccc2[nH]1)/c1c[nH]c2ccccc12	Tau ThT inhib 13µM, Tau fluor cs 16µM[quencher]
CCN=C1S/C(=C\c2ccc(-c3cccc(C(=O)O)c3)o2)C(=O)N1CC	none (no result: PNC inhibitor)
CCn1nc(C)c(NC(=O)/C=C/c2cnn(C)c2)c1C	none
Cn1cnc2c1c(=O)n(Cc1ccccc1)c(=O)n2C	none
CCc1nn(CC(=O)NCCc2ccc(Cl)cc2)c(=O)c2cc3ccccc3n12	Tau FP inhib inconclusive (no result: PNC inhibitor)
S=C(NCCN1CCOCC1)N/N=C/c1c2ccccc2cc2ccccc12	PNC inhibitor -81, Tau fluor cs inconclusive
CC1(C)NC(=O)N(CCCCOc2ccc(Br)cc2Cl)C1=O	none
O=C(NN1C(=O)C2C3C=CC(C3)C2C1=O)c1ccncc1 (stereo not given)	PNC inhibitor -113
CC1(C)C=Cc2c(c3c(c4c(=O)c(-c5ccc(O)cc5)coc24)OC(C)(C)CC3)O1	Tau ThT inhib inconclusive, Tau FP inhib inconclusive, Tau fluor cs inconclusive (no result: PNC inhibitor)
Cc1cc(C)n2nc(NCc3ccccc3Cl)nc2n1	none (no result: PNC inhibitor)
CCOC(=O)N1CCN(C(=O)c2ccc3c(=O)n(-c4ccc(F)cc4)c(=S)[nH]c3c2)CC1	none
COC(=O)/C(=N/Nc1ccccc1Cl)Sc1nnc(C(O)c2ccccc2)n1-c1ccccc1 (stereo not given)	TR SRC2 fluor cs 35µM[quencher]
COc1ccc2c([N+](=O)[O-])c(Cl)[nH]c2c1	Tau ThT inhib 28µM, Tau FP inhib inconclusive, Tau fluor cs inconclusive (no result: PNC inhibitor)
C/C(=N\Nc1ccc([N+](=O)[O-])cc1)c1cccc(N)c1	Tau ThT inhib 3.5µM, Tau FP inhib inconclusive, PNC inhibitor inconclusive, Tau fluor cs 16µM[quencher]
O=C(Nc1nc2ccc(Cl)cc2s1)c1ccc(N2CCCCC2)c([N+](=O)[O-])c1	Tau ThT inhib 1.3µM, TRb SRC2 PPI inconclusive
COc1ccccc1C(=O)NCC(=O)N/N=C/c1ccncc1	none (no result: PNC inhibitor)
NC(=O)[C@@H]1CCCNc2c(I)cc([N+](=O)[O-])cc2C(=O)N[C@@H](CCCN=C(N)N)C(=O)N[C@@H](CCCN=C(N)N)C(=O)N1	Tau ThT inhib 28µM, Tau fluor cs inconclusive
O=c1[nH][nH]cc1C=Nc1ccc(Cl)cc1	none (no result: PNC inhibitor)
CC(C)CC(=O)Nc1ncc([N+](=O)[O-])s1	none (no result: Tau ThT inhib, PNC inhibitor)
O=C(NN=C1CCCC1)NC1CCCCC1	PNC inhibitor -118
CCOC(=O)c1cc(NC(=O)N(C(C)C)C(C)C)c(C)nc1C	none
CCCSCCCNC(=O)C1CCN(C(=O)c2cc3sccc3n2C)CC1	TR SRC2 fluor cs 32µM[quencher] (no result: PNC inhibitor)

Compound activity from PubChem BioAssay.
